# Assay results published in PubChem BioAssay.
# Calls of active or inactive are those of the source.
# Columns and labels:
# Albumin (Bos taurus) = Albumin (Bos taurus) (UniProt P02769); assay: compounds binding labelled BSA control protein – biochemical, small-molecule microarray, Alexa647 label, 635/667 nm fluorescence, artefact control for SMM control protein annotation, profiling panel (AID 1118); conditions: BSA-A647 binding, fluorescence 635 nm, higher = more signal;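 also: score merges 667 nm emission intensity and signal-to-noise per printed compound spot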
# [1] = probe aXIP binding to arrayed compounds – biochemical, NeuroSMM set, 635/667 nm fluorescence, primary screen (AID 1119); conditions: small-molecule microarray, higher = more signal, called active from +8 up or from −8 down;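 also: probe is the protein aXip251-270 applied at 1 µg/mL to compound-printed slides; binding of probe to printed compounds measured as 667 nm fluorescence plus signal to noise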
# [2] = probe aNOTCH3 binding on compound microarray – biochemical, small-molecule microarray, 635/667 nm fluorescence, primary screen (AID 1120); conditions: higher = more signal;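 also: probe is a biotin-tagged antibody raised against NOTCH3 rather than NOTCH3 protein; score merges spot fluorescence near 667 nm with spot signal to noise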
# [3] = probe aNOTCH2 binding on compound microarray – biochemical, small-molecule microarray, 635/667 nm fluorescence, primary screen (AID 1121); conditions: higher = more signal;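 also: score merges feature fluorescence read at 667 nm with its signal to noise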
# [4] = target: Carbonic anhydrase 2 (Homo sapiens) (UniProt P00918); assay: compounds binding carbonic anhydrase 2 – biochemical, small-molecule microarray, Alexa647-labelled CAII, profiling panel (AID 1122); conditions: CAII-A647 binding fluorescence, higher = more signal
# [5] = COS7 lysate on small-molecule microarray, probe aHis, 635 nm (AID 1123); conditions: COS7 cell lysate, fluorescence, higher = more signal;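 also: z-score combines 667nm fluorescence intensity with signal-to-noise per printed compound spot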
# [6] = probe aLAP1 signal on lysate-treated microarray – cell lysate, small-molecule microarray, COS7 lysate, primary screen (AID 1124); conditions: probe aLAP1, fluorescence, higher = more signal;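 also: lysate comes from COS7 cells expressing LAP1 and is applied at 0.3 µg/mL; score merges spot fluorescence near 667 nm with signal-to-noise over triplicate slides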
# Sam68 (KHDRBS1) = assay: compounds binding KHDRBS1 protein – biochemical, small-molecule microarray, 635 nm fluorescence, primary screen (AID 1125); conditions: higher = more signal;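 also: score merges 667 nm channel intensity with signal to noise over triplicate slides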
# [7] = system: Chordin-like protein 2 (CHRDL2); assay: compounds binding chordin-like 2 – biochemical, small-molecule microarray, 635 nm fluorescence, primary screen (AID 1126); conditions: fluorescence 635 nm, higher = more signal;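 also: printed compound slides probed with Chrdl2 protein at 4 µg/mL for 1 h at 4 C; score merges 667 nm emission intensity with signal to noise over three replicate slides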
# [8] = target: Concanavalin-A (Canavalia ensiformis) (UniProt P02866); assay: compounds binding concanavalin A lectin – biochemical, small-molecule microarray, Alexa647 label, 635 nm, artefact control for SMM control protein annotation, primary screen (AID 1127); conditions: ConA-A647 binding fluorescence, higher = more signal;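 also: z combines 667 nm emission intensity with signal-to-noise across three replicate slides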
# [9] = compounds binding Alexa647 anti-His antibody – biochemical, small-molecule microarray, 635 nm fluorescence, artefact control for SMM control protein annotation, primary screen (AID 1128); conditions: higher = more signal;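 also: score merges feature fluorescence with signal-to-noise for each printed compound spot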
# [10] = system: Human papillomavirus type 1a E7 protein (residues 1-88); assay: HPV1a E7 small-molecule binders, primary screen, biochemical, small-molecule microarray, residues 1-88, 635 nm (AID 1129); conditions: small-molecule microarray binding, fluorescence 635 nm; higher = more signal
# [11] = target: Focal adhesion kinase 1 (Homo sapiens) (UniProt Q05397); assay: PTK2 protein binding on printed compound slides – biochemical, small-molecule microarray, 635/667 nm fluorescence, BSA, DTT, primary screen (AID 1130); conditions: 635 nm fluorescence, higher = more signal;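 also: composite of spot emission at 667 nm and signal to noise over triplicate slides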
# [12] = system: Fibrinogen (Alexa647-labelled); assay: Alexa647-fibrinogen binding to printed small molecules – biochemical, small-molecule microarray, 635/667 nm fluorescence, artefact control for SMM control-protein annotation, profiling panel (AID 1131); conditions: fibrinogen-A647 binding fluorescence, higher = more signal;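 also: z-score merges 667 nm fluorescence with per-spot signal-to-noise over triplicate slides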
# [13] = target: Follistatin (Homo sapiens) (UniProt P19883); assay: FST protein binding to printed compounds – biochemical, small-molecule microarray, 635/667 nm fluorescence, primary screen (AID 1132); conditions: 635 nm fluorescence, higher = more signal
# [14] = target: Fibroblast growth factor 2 (Homo sapiens) (UniProt P09038); assay: basic fibroblast growth factor binding to printed compounds – biochemical, small-molecule microarray, 635/667 nm fluorescence, primary screen (AID 1133); conditions: FGF2, fluorescence 635/667, higher = more signal
# [15] = JC-1 mitochondrial potential readout, lung cancer cells – cell-based, A549, JC-1 fluorescence, basal, 24 h, 100 nL, profiling panel (AID 1138); conditions: higher = more signal;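 also: A549 lung adenocarcinoma cells under basal conditions with no added stimulus; test concentration not given here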
# Lefty1 = Lefty1 protein binding to printed compounds – biochemical, small-molecule microarray, 635/667 nm fluorescence, primary screen (AID 1139); conditions: fluorescence 635/667, higher = more signal
# [16] = system: wheat germ agglutinin (Triticum aestivum), Alexa647-labelled; assay: Alexa647-WGA lectin binding to printed small molecules – biochemical, small-molecule microarray, 635/667 nm fluorescence, artefact control for SMM control-protein annotation, profiling panel (AID 1140); conditions: WGA-A647 binding, 635 nm fluorescence, higher = more signal;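 also: score merges 667 nm feature emission with signal to noise over triplicate slides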
# [17] = target: Luciferin 4-monooxygenase (Photinus pyralis) (UniProt P08659); assay: inhibition of purified Photinus pyralis luciferase – biochemical, luminescence, purified enzyme, 2006 set, primary screen (AID 1141); conditions: purified firefly luciferase, SteadyGlo luminescence, 30 min; higher = more signal, called active from +8 up or from −8 down;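 also: cell-free assay with purified firefly luciferase at 100 ng per well in PBS; test concentration not given here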
# Luciferin 4-monooxygenase (Photinus pyralis), sequence (P08659 whole entry, looked up): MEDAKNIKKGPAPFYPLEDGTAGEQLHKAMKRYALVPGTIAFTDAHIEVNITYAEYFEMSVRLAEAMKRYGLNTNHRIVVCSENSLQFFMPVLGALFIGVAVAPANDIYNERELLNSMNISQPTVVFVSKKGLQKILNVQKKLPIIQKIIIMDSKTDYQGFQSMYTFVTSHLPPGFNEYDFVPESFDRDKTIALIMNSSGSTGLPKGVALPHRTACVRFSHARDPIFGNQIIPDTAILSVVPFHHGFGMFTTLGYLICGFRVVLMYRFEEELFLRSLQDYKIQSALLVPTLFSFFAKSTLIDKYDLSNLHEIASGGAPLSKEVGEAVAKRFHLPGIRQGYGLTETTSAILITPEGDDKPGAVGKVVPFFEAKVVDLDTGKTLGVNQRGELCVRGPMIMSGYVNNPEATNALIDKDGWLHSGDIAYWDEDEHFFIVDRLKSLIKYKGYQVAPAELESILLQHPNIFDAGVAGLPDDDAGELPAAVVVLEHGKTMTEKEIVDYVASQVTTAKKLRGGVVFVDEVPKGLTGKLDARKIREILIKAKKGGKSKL
# Follistatin (Homo sapiens), sequence (P19883 whole entry, looked up): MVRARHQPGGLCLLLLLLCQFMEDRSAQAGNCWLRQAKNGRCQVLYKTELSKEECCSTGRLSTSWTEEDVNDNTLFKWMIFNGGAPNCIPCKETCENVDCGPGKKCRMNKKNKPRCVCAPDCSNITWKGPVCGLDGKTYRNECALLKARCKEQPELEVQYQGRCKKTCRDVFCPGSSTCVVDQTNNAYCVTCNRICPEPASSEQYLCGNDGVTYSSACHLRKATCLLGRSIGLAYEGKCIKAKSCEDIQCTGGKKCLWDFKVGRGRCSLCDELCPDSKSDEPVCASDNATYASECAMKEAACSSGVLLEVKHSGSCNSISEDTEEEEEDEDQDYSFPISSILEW
# Concanavalin-A (Canavalia ensiformis), sequence (P02866 whole entry, looked up): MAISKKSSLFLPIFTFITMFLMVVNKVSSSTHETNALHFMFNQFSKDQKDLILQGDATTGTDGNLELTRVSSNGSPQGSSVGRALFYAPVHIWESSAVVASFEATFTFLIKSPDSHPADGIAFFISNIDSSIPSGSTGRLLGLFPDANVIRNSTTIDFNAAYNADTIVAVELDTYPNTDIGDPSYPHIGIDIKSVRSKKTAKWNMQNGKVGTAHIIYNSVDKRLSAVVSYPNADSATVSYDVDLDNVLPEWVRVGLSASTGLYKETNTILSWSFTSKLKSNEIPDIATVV
# Albumin (Bos taurus), sequence (P02769 whole entry, looked up): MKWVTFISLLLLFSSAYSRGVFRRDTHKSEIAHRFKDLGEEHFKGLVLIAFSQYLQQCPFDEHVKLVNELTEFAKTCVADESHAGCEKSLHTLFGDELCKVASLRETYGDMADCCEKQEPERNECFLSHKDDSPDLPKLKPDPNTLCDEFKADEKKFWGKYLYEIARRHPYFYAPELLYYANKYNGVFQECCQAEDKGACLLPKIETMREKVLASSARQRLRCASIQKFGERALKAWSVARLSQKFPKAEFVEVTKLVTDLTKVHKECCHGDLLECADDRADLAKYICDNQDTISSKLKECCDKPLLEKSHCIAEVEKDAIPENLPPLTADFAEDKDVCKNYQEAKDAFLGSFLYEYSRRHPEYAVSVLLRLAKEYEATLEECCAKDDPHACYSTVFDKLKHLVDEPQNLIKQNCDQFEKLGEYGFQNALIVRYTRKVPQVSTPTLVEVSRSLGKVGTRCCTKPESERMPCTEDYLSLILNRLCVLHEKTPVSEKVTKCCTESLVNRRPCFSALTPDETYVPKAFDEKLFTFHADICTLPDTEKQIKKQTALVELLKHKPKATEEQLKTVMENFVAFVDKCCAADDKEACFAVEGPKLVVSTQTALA
# Fibroblast growth factor 2 (Homo sapiens), sequence (P09038 whole entry, looked up): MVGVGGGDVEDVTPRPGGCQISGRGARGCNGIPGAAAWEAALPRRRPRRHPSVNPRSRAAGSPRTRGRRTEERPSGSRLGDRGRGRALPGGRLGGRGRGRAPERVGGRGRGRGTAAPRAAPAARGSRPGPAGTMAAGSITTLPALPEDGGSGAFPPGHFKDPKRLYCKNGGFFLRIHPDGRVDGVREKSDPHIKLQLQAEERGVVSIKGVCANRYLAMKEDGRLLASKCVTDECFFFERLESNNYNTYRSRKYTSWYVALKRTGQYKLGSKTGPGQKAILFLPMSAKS
# Focal adhesion kinase 1 (Homo sapiens), sequence (Q05397 whole entry, looked up): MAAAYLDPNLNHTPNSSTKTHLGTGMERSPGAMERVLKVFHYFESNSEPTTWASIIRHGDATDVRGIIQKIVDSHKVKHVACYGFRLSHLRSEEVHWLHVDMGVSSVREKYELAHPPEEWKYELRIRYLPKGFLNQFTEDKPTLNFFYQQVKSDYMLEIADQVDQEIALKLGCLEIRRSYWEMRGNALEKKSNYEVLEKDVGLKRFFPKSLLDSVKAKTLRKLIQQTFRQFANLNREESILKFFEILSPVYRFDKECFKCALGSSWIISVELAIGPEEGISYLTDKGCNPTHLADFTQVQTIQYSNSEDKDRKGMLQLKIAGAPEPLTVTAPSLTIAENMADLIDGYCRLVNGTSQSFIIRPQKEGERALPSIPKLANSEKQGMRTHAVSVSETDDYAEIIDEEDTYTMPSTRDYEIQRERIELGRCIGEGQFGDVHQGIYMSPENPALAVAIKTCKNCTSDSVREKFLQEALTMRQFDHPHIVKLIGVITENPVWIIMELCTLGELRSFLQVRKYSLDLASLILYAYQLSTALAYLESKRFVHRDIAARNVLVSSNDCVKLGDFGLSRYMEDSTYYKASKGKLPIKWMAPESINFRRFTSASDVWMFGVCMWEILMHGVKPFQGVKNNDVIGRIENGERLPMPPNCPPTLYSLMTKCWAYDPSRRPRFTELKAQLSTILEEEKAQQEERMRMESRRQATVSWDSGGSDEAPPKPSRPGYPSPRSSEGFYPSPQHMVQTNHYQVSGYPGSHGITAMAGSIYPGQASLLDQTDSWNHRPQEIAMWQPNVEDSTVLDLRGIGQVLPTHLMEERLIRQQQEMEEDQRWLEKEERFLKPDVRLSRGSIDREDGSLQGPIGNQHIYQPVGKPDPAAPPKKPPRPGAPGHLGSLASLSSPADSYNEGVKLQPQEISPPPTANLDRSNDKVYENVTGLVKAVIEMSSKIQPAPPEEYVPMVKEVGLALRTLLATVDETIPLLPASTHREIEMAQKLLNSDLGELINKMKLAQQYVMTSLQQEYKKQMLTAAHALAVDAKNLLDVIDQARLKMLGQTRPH
SMILES,composite z-score (Albumin (Bos taurus)),composite Z-score [1],composite z-score [2],composite z-score [3],composite z-score [4],composite z-score [5],composite z-score [6],composite z-score (Sam68 (KHDRBS1)),composite z-score [7],composite z-score [8],composite z-score [9],composite z-score [10],composite z-score [11],composite z-score [12],composite z-score [13],composite z-score [14],z-score [15],composite z-score (Lefty1),composite z-score [16],z-score [17]
CC(C)N1C(=O)c2ccccc2[C@@H](C(=O)NCC(F)(F)F)[C@@H]1c1ccc(CO)cc1,-0.826,0.492 (inactive),-0.1,-0.07,0.587,0.425,-0.282,-0.28,-0.474,0.104,-0.0668,0.0715,0.284,-0.537,0.527,0.0683,1.41,-0.232,-0.348,-0.189 (inactive)
COCCOC(=O)N1C(=O)[C@@]2(c3cc(C#CCCO)ccc31)[C@H](c1ccc(OCCO)cc1)N1[C@H](c3ccccc3)[C@H](c3ccccc3)OC(=O)[C@H]1[C@@H]2C(=O)N1CCCCCCC1,-0.226,2.1 (inactive),1.26,0.675,0.67,2.7,1.95,1.33,1.43,1.13,0.939,1.2,0.644,0.726,1.46,1.68,-0.901,1.33,1.32,-0.247 (inactive)
CCOC(=O)C1=CC[C@@H](c2ccc(OC)cc2)N(S(=O)(=O)c2ccc(C)cc2)[C@H]1CC,0.894,-0.0608 (inactive),0.164,0.0684,0.579,1.85,0.133,1.33,-0.483,1.07,1.17,1.22,0.493,0.993,0.995,0.873,2.69,0.689,0.902,1.24 (inactive)
NCCCCCCNC(=O)[C@@H]1C[C@@H]2C(=O)N3CCC[C@H]3C(=O)N2[C@@H]1c1cccc(OCCO)c1,0.81,2.71 (inactive),0.113,-0.15,0.709,0.729,1.02,0.462,1.16,1.14,2.14,0.894,0.0676,0.882,0.832,1.16,-0.383,1.24,0.938,-0.268 (inactive)
C=CCN1C(=O)[C@]2(O[C@H](CCn3cc([C@H](O)c4ccccc4)nn3)[C@@H]([Si](C)(C)c3ccc(OC)cc3)[C@@H]2C)c2cc(NC(=O)c3ccc(OC)cc3)ccc21,0.55,0.24 (inactive),-0.0362,-0.135,0.015,1.02,-0.182,0.867,0.334,0.543,0.66,0.499,0.748,0.0903,1.23,0.307,0.997,0.794,0.422,-1.16 (inactive)
[N-]=[N+]=Nc1ccccc1C[C@@]1(C(=O)NCc2ccccc2)N=C(c2ccc(OCCCO)cc2)O[C@@H]1c1ccccc1N=[N+]=[N-],0.913,0.605 (inactive),0.467,-0.0211,0.398,1.99,-0.136,1.14,-0.656,1.12,1.27,1.17,0.268,0.664,1.32,0.32,0.197,-0.0327,1.03,-2.56 (inactive)
O=C1C2C=CC(C(O)c3cccs3)N(Nc3ccc([N+](=O)[O-])cc3)C2C(=O)N1c1ccccc1 (stereo not given),0.523,-0.506 (inactive),0.0105,-0.0694,0.759,2.08,0.218,0.909,0.0721,0.585,0.482,1.11,0.894,0.697,0.337,-0.105,-0.908,-0.457,0.844,1.1 (inactive)
CN1C(=O)C2C(C1=O)C1C=C(c3ccc(CO)cc3)C2C(C2CC2)N1C (stereo not given),0.876,0.111 (inactive),-0.0947,-0.0859,0.431,-0.415,-0.0324,0.164,0.0323,0.0875,0.958,-0.164,-0.324,-0.578,-0.17,-0.124,-0.808,-0.617,-0.0515,0.279 (inactive)
COc1ccc(C(O)C2C=CC3C(=O)N(c4ccccc4)C(=O)C3N2Nc2ccc(C#N)cc2)cc1OCc1ccccc1 (stereo not given),1.06,-0.502 (inactive),0.291,0.131,0.634,2.01,1.17,1.3,-0.333,1.1,1.86,1.21,1.3,0.506,0.636,-0.529,0.399,-0.56,1.15,0.188 (inactive)
O=C1NC(=O)C2C1C=CC(C(O)c1ccc(B(O)O)cc1)N2Nc1ccc(Cl)cc1Cl (stereo not given),0.0179,0.168 (inactive),0.0864,0.119,0.753,0.546,-0.11,-0.597,0.0005,0.423,0.207,-0.213,0.265,0.824,0.529,-0.514,-0.711,-0.382,0.641,-0.63 (inactive)
C=CCC(OC(C)=O)[C@@H]1[C@@H](N(Cc2ccc(-c3cccc(C(F)(F)F)c3)o2)C(=O)c2ccc(-c3ccccc3)cc2)c2cc(OCCCO)ccc2N1C(=O)c1ccc2ccccc2c1 (stereo not given in full),-0.192,-0.0127 (inactive),0.0445,-0.0707,0.323,0.234,-0.376,-0.689,0.0823,-0.654,-0.191,-0.06,0.0473,-0.0951,1.02,0.23,0.413,1.17,0.0415,0.85 (inactive)
